Results published in PubChem BioAssay AID504863 (Sanford-Burnham Center for Chemical Genomics, 2011).
This is one part of the list. Unmarked numbers belong to inactive results. Calls of active or inactive are those of the source.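 How the source made its calls: active means inhibition averaging 50% or more, tested at 20 µM; inactive means the rest.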

Test system: diaphorase (Clostridium kluyveri)
Experiment: C. kluyveri diaphorase inhibition, resazurin coupling – biochemical, fluorescence intensity, 30 µM NADPH, counter-screen for P. falciparum G6PD inhibitor project, confirmation (AID 504863);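 further: 0% = DMSO with enzyme and 100% = DMSO wells lacking diaphorase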
Settings: Diaphorase/resazurin coupled assay, resorufin fluorescence, at 20 µM, stronger effect = higher value

Structure (SMILES)	inhibition
Cc1cccc(C(=O)Nc2nnc(S(=O)(=O)N3CCCCCC3)s2)c1	36.1%
COc1cccc(C(=O)Nc2nnc(S(=O)(=O)N3CCCCC3)s2)c1	57% (active)
COc1cccc(C(=O)Nc2nnc(S(=O)(=O)N3CCOCC3)s2)c1	54.9% (active)
CC(C)(C)NC(=O)COc1ccc(CNc2ccc3[nH]c(=O)[nH]c3c2)cc1	12.2%
COc1ccc(CC(=O)NCC(=O)N/N=C/c2cc(Br)ccc2OC)cc1	70.8% (active)
O=C(Nc1nnc(S(=O)(=O)N2CCCCCC2)s1)c1cccc(Br)c1	41.6%
O=C(Nc1nnc(S(=O)(=O)N2CCOCC2)s1)c1cccc(Br)c1	48.1%
Cn1c(-c2sccc2OCc2cccc(C(F)(F)F)c2)n[nH]c1=S	10.1%
O=C1C=CC(=O)N1c1ccc(N2CCCCC2)cc1	-16.6%
COc1ccc(CCn2c(NN=C3CCCC3)nc3c2c(=O)[nH]c(=O)n3C)cc1	-4.07%
COc1c(O)ccc2c1CN1CCc3cc4c(cc3C1C2)OCO4 (stereo unspecified)	8.58%
O=C(NC1=CC(=O)c2ccccc2C1=O)c1ccccc1	60.6% (active)
O=c1[nH]c2ccccc2n2c(-c3ccccc3)nnc12	15.9%
COc1ccc2c(c1)c(=Cc1ccc(N(C)C)cc1)c1cc(-c3ccccc3)[n+](C)n12	15.6%
CCN(CC)c1ccc2oc(=O)c(C)nc2c1	62.5% (active)
C=CCc1ccccc1OCC(=O)N/N=C/c1ccccc1OCC	43.5%

Structure (SMILES)	inhibition
Cc1ccc(NC(=O)Cn2sc3ccccc3c2=O)cc1	11.3%
CCSc1nnc(NC(=O)c2ccc(C)cc2)s1	56.5% (active)
COc1cccc(C(=O)Nc2nnc(S(=O)(=O)N(C)c3ccccc3)s2)c1	56.8% (active)
Cc1ccc(/C=C/C(=O)Nc2ccc([N+](=O)[O-])c(NC(=O)/C=C/c3ccc(C)o3)c2)o1	-7.03%
OCCN1CCN(C(=S)c2ccc(-c3ccccc3)cc2)CC1	2.65%
c1ccc(-c2cn3c(n2)CCc2ccc4cccnc4c2-3)cc1	45%
O=C(CN1CCN(c2ccc(O)cc2)CC1)Nc1cc(S(=O)(=O)N2CCOCC2)ccc1Cl	7.17%
CCN1CCCC1CNC(=O)c1ccc2c(c1)NC(=O)/C(=C\c1ccccc1F)S2 (stereo unspecified)	-9.58%
CCOc1ccccc1/C=N/NC(=O)CNC(=O)COc1ccccc1	88.1% (active)
O=C1/C(=C\c2ccc([N+](=O)[O-])cc2)CS(=O)(=O)C/C1=C/c1ccc([N+](=O)[O-])cc1	-12.8%
O=C(Nc1nc(-c2ccncc2)cs1)C1COc2ccccc2O1 (stereo unspecified)	-24.7%
Cc1ccnc(-n2sc3ccccc3c2=O)n1	-26.9%
CCOC(=O)C1=C(c2ccc(OC)cc2)C(=O)c2ccccc2C1=O	85.7% (active)
O=[N+]([O-])c1c(NCCO)cc(Sc2nc3ccccc3s2)c2nonc12	0.96%
COc1ccc(OCc2nnc3n2N=C(c2ccccc2)C(CC(=O)O)S3)cc1 (stereo unspecified)	1.64%
